Records with an inconclusive call do not appear. Where a structure was tested more than once in an assay, its records may differ in their call. Calls of active or inactive are those of the source. How the source made its calls, unless noted: active means hit-call score of the fitted dose curve at least 0.9, where 1 is the maximum; inactive means score below 0.9.
Key:
[1] = target: human RAR-related Orphan Receptor beta (RORb), RORB (gene 6096) (UniProt Q92753); experiment: ATG_RORb_TRANS: Attagene TRANS-FACTORIAL HepG2 Assay for human RAR-related Orphan Receptor beta (RORb) (AID 2283010; active means hit-call score of the fitted dose curve at least 0.9, where 1 is the maximum)
human RAR-related Orphan Receptor beta (RORb), RORB (gene 6096), sequence (Q92753 whole entry, looked up, the tested form may be a part): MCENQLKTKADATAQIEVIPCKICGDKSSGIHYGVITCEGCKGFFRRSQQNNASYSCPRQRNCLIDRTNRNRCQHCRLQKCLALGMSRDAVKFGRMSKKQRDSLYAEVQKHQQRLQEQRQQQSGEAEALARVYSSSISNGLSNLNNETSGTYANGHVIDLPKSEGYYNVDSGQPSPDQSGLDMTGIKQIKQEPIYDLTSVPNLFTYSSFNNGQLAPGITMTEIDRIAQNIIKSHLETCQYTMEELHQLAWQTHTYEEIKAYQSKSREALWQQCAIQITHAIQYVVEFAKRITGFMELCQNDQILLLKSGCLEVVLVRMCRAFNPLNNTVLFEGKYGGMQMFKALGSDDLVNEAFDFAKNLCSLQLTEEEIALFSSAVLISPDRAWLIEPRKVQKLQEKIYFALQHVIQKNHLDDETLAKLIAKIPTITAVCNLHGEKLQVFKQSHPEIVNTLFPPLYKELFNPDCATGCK
In short: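 Multiplexed transcription-factor reporter assay: HepG2 cells transiently carrying NR-Gal4/GAL4-UAS constructs, 24 h treatment, mRNA quantified by RT-PCR plus capillary electrophoresis fluorescence; activity scored as induction over DMSO.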

[2] = target: human Retinoid X Receptor beta (RXRb), RXRB (gene 6257) (UniProt P28702); experiment: ATG_RXRb_TRANS: Attagene TRANS-FACTORIAL HepG2 Assay for human Retinoid X Receptor beta (RXRb) (AID 2283013; active means hit-call score of the fitted dose curve at least 0.9, where 1 is the maximum)
human Retinoid X Receptor beta (RXRb), RXRB (gene 6257), sequence (P28702 whole entry, looked up, the tested form may be a part): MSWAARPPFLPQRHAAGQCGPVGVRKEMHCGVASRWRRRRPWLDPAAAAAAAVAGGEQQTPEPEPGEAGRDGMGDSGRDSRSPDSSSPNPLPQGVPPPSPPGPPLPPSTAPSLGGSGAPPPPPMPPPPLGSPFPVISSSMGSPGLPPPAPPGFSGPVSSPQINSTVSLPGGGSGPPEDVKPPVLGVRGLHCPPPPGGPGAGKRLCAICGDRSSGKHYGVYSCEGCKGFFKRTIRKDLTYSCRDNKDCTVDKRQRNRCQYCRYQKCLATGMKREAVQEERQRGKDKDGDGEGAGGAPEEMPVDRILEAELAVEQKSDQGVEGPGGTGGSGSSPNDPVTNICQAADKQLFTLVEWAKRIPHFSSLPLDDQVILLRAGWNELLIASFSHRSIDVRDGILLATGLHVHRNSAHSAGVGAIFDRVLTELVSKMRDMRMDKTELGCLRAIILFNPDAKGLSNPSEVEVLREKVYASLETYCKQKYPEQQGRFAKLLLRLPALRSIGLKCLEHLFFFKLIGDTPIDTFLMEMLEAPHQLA
In short: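 After a 24 h incubation with test chemical, transfected HepG2 cells carrying NR-Gal4 fusions and GAL4-UAS reporter transcription units yield RNA whose reporter cDNA is FAM-labelled, HpaI-cut and sized by capillary electrophoresis; increases over DMSO are scored.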

[3] = target: human Thyroid Receptor alpha (THRa1), THRA (gene 7067) (UniProt P10827); experiment: ATG_THRa1_TRANS: Attagene TRANS-FACTORIAL HepG2 Assay for human Thyroid Receptor alpha (THRa1) (AID 2283014; active means hit-call score of the fitted dose curve at least 0.9, where 1 is the maximum)
human Thyroid Receptor alpha (THRa1), THRA (gene 7067), sequence (P10827 whole entry, looked up, the tested form may be a part): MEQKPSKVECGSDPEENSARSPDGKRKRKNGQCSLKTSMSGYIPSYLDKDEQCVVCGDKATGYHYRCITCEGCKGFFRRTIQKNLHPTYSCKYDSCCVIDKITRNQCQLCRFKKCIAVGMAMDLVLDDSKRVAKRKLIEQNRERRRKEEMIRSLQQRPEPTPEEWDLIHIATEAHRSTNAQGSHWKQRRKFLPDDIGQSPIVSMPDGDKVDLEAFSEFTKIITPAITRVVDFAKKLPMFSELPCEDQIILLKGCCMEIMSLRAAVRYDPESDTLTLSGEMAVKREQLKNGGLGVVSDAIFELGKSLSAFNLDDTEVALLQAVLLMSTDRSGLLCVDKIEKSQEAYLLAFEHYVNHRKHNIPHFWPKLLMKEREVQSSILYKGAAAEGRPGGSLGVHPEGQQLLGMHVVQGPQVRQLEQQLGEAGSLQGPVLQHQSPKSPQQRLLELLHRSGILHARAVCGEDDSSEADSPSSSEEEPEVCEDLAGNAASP
In short: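 First, HepG2 cells receive multiple GAL4-UAS reporter units and the chimeric receptor. They are then dosed for 24 h, after which RNA is reverse-transcribed, amplified, labelled, HpaI-cut and sized by capillary electrophoresis; gain relative to DMSO is scored.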

[4] = read-out: E-selectin (Homo sapiens) (UniProt P16581); experiment: BSK_3C_Eselectin: BioMAP Diversity Plus: 3C Assay for Eselectin Biomarker Activity (AID 2283015); settings: primary human endothelial cells (HUVEC); actives raise or lower the signal
In short: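 Human vascular endothelium from umbilical vein is exposed to test chemicals for 24 h. E-selectin levels are read by ELISA and compared with DMSO controls.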

[5] = read-out: Interleukin-1 alpha (IL1a), IL1A (gene 3552); experiment: BSK_BE3C_IL1a: BioMAP Diversity Plus: BE3C Assay for Interleukin-1 alpha (IL1a) Biomarker Activity (AID 2283016); settings: primary human bronchial epithelial cells; actives raise or lower the signal
In short: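 Measured in human lung primary bronchial epithelial cells: IL-1a by ELISA at 24 h after dosing, with bidirectional fitting against DMSO.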

[6] = read-out: Monocyte Chemoattractant Protein-1 (MCP1), CCL2 (gene 6347); experiment: BSK_3C_MCP1: BioMAP Diversity Plus: 3C Assay for Monocyte Chemoattractant Protein-1 (MCP1) Biomarker Activity (AID 2283017); settings: primary human endothelial cells (HUVEC); actives raise or lower the signal
In short: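 Endothelial cells from human umbilical vein are dosed with chemical, cultured 24 h, then assayed for MCP-1 by ELISA; both increases and decreases are modelled against DMSO controls.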

[7] = read-out: Monocyte Chemoattractant Protein-1 (MCP1), CCL2 (gene 6347); experiment: BSK_4H_MCP1: BioMAP Diversity Plus: 4H Assay for Monocyte Chemoattractant Protein-1 (MCP1) Biomarker Activity (AID 2283018); settings: primary human endothelial cells (HUVEC); actives raise or lower the signal
In short: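 Primary human umbilical vein endothelium is exposed to chemical for 24 h before MCP-1 is assayed by ELISA. Concentration-response fitted bidirectionally relative to DMSO.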

[8] = read-out: Human Leukocyte Antigen - DR isotype (HLADR), HLA-DRA (gene 3122); experiment: BSK_3C_HLADR: BioMAP Diversity Plus: 3C Assay for Human Leukocyte Antigen - DR isotype (HLADR) Biomarker Activity (AID 2283019); settings: primary human endothelial cells (HUVEC); actives raise or lower the signal
In short: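 Endothelial cells from human umbilical vein are treated with test chemical; after 24 h, HLA-DR levels are measured by ELISA. Data are fitted in both directions using DMSO as the baseline.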

[9] = read-out: Interleukin-8 (IL8), CXCL8 (gene 3576); experiment: BSK_3C_IL8: BioMAP Diversity Plus: 3C Assay for Interleukin-8 (IL8) Biomarker Activity (AID 2283020); settings: primary human endothelial cells (HUVEC); actives raise or lower the signal
In short: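 Using DMSO-treated wells as the baseline, bidirectional curve fitting was applied to ELISA-measured IL-8 from human umbilical vein endothelial cultures sampled 24 h after compound addition.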

[10] = read-out: Monokine induced gamma interferon (MIG), CXCL9 (gene 4283); experiment: BSK_3C_MIG: BioMAP Diversity Plus: 3C Assay for Monokine induced gamma interferon (MIG) Biomarker Activity (AID 2283021); settings: primary human endothelial cells (HUVEC); actives raise or lower the signal;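 on AC50: MIG protein level measured by immunoassay in the treated endothelial cultures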
In short: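 ELISA-measured MIG in dosed HUVEC 3C cultures at 24 h, analysed by bidirectional fitting with DMSO defining baseline activity.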

[11] = BSK_3C_SRB: Viability Assessment in the BioMAP Diversity Plus: 3C Assay (AID 2283023); settings: primary human endothelial cells (HUVEC);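 further: cells read 24 h after compound dosing; fitted both ways against DMSO so a hit may be signal rise or drop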
In short: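 Cells were dosed with chemical, cultured 24 h, fixed with 10% TCA, stained with 0.1% SRB and read at 560 nm. Human umbilical vein endothelium was used; DMSO served as negative control and baseline.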

[12] = read-out: Matrix Metallopeptidase 1 (MMP1), MMP1 (gene 4312); experiment: BSK_BE3C_MMP1: BioMAP Diversity Plus: BE3C Assay for Matrix Metallopeptidase 1 (MMP1) Biomarker Activity (AID 2283024); settings: primary human bronchial epithelial cells; actives raise or lower the signal
In short: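 In this multiplexed primary-cell system, human bronchial epithelium received chemicals for 24 h before an ELISA for MMP1. Values reflect bidirectional fits normalised to the DMSO baseline.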

[13] = BSK_3C_Vis: BioMAP Diversity Plus: 3C Assay for Morphology Visualization (AID 2283025); settings: primary human endothelial cells (HUVEC);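 further: fitted both ways so gain or loss versus DMSO counts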;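 on AC50: light microscopy image of cell morphology used as background control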
In short: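 Light-microscopy morphology readout, 24 h exposure, human primary umbilical vein endothelium; analysed relative to DMSO with bidirectional fitting.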

[14] = read-out: Pselectin, SELP (gene 6403); experiment: BSK_4H_Pselectin: BioMAP Diversity Plus: 4H Assay for Pselectin Biomarker Activity (AID 2283026); settings: primary human endothelial cells (HUVEC); actives raise or lower the signal
In short: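 Bidirectional fits against DMSO gave the endpoint. Cells: primary human umbilical vein endothelium, chemical-treated for 24 h before ELISA detection of P-selectin.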

[15] = BSK_4H_SRB: Viability Assessment in the BioMAP Diversity Plus: 4H Assay (AID 2283027); settings: primary human endothelial cells (HUVEC);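 further: cells exposed to compound for 24 h before staining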;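 on AC50: curves fitted both ways versus DMSO so AC50 may be loss or gain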
In short: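 HUVEC, 24 h post-dose; 10% TCA fix, 0.1% SRB stain, A560 nm. Total protein = overt cytotoxicity, parallel to biomarker read. Bidirectional fit vs DMSO baseline.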

[16] = BSK_BE3C_SRB: Viability Assessment in the BioMAP Diversity Plus: BE3C Assay (AID 2283028); settings: primary human bronchial epithelial cells
In short: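 Overt cytotoxicity was assessed as total protein in confluent human primary bronchial epithelial cultures 24 h after chemical addition, using 0.1% sulforhodamine B staining read at 560 nm.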

[17] = read-out: Thrombomodulin, THBD (gene 7056); experiment: BSK_3C_Thrombomodulin: BioMAP Diversity Plus: 3C Assay for Thrombomodulin Biomarker Activity (AID 2283029); settings: primary human endothelial cells (HUVEC); actives raise or lower the signal
In short: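 In a multiplexed primary-cell system, human umbilical vein endothelium received chemical and was assayed 24 h later for thrombomodulin by ELISA. Parallel cultures were SRB-stained (0.1% SRB after 10% TCA fixation, read at 560 nm) to flag cytotoxicity.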

[18] = target: human RAR-related Orphan Receptor gamma (RORg), RORC (gene 6097) (UniProt P51449); experiment: ATG_RORg_TRANS: Attagene TRANS-FACTORIAL HepG2 Assay for human RAR-related Orphan Receptor gamma (RORg) (AID 2283011; active means hit-call score of the fitted dose curve at least 0.9, where 1 is the maximum)
human RAR-related Orphan Receptor gamma (RORg), RORC (gene 6097), sequence (P51449 whole entry, looked up, the tested form may be a part): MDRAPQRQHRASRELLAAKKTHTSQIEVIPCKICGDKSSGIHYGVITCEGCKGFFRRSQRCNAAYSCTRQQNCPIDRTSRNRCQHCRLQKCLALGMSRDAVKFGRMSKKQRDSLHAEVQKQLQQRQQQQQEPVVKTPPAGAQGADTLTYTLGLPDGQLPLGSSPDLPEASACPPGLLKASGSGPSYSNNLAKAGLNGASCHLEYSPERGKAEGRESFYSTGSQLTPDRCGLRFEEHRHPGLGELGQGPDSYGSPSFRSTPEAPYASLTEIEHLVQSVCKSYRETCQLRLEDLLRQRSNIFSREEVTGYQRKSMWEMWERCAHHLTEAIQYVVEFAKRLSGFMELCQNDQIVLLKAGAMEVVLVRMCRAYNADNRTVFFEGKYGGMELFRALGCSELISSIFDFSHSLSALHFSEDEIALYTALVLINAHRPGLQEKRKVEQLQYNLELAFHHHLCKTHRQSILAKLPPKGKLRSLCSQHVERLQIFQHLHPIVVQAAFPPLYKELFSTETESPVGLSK
In short: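 Activity is scored as increase in GAL4-UAS reporter mRNA over DMSO, detected by fluorescent RT-PCR and capillary electrophoresis in HepG2 cells transiently expressing a RORg-Gal4 chimera, 24 h after dosing.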

[19] = target: Retinoic acid receptor RXR-alpha (Homo sapiens) (UniProt P19793); experiment: ATG_RXRa_TRANS: Attagene TRANS-FACTORIAL HepG2 Assay for human Retinoid X Receptor alpha (RXRa) (AID 2283012; active means hit-call score of the fitted dose curve at least 0.9, where 1 is the maximum)
Retinoic acid receptor RXR-alpha (Homo sapiens), sequence (P19793 whole entry, looked up, the tested form may be a part): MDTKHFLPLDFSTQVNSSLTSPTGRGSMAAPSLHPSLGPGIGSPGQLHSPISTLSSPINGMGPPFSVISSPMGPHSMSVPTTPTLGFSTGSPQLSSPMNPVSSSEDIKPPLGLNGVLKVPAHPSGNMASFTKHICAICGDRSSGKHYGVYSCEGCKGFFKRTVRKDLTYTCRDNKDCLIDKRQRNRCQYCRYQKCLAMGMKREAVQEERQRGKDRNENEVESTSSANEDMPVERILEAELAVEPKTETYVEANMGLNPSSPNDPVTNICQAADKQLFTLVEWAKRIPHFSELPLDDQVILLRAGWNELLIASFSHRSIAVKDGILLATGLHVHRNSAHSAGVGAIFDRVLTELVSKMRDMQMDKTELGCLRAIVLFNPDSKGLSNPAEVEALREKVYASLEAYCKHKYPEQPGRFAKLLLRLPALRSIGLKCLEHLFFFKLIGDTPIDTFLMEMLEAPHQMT
In short: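 Chimeric NR-GAL4 trans-activation in HepG2, 24 h treatment; reporter transcripts quantified by fluorescence on capillary electrophoresis, analysed for upward change from DMSO.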

[20] = target: human Vitamin D Receptor (VDR), VDR (gene 7421) (UniProt P11473); experiment: ATG_VDR_TRANS: Attagene TRANS-FACTORIAL HepG2 Assay for human Vitamin D Receptor (VDR) (AID 2283022; active means hit-call score of the fitted dose curve at least 0.9, where 1 is the maximum)
human Vitamin D Receptor (VDR), VDR (gene 7421), sequence (P11473 whole entry, looked up, the tested form may be a part): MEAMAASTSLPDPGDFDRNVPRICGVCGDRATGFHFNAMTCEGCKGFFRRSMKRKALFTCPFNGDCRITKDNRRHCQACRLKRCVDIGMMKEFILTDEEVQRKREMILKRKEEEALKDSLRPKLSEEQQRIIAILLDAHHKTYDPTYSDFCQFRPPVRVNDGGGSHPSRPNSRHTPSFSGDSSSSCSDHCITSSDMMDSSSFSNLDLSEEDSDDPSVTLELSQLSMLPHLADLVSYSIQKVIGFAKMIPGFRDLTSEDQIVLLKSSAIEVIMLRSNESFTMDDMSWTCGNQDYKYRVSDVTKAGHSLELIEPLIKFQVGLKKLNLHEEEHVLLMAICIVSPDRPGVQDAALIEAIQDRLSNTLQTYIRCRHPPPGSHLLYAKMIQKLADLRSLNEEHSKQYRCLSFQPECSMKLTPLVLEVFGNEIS
In short: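 Fluorescence of labelled reporter cDNA fragments, resolved by capillary electrophoresis, gives mRNA induction after 24 h treatment of HepG2 cells carrying transfected Gal4-fusion reporter units. Activity is fitted in the positive direction with DMSO as baseline.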

Measured: AC50

E-selectin (Homo sapiens), sequence (P16581 whole entry, looked up): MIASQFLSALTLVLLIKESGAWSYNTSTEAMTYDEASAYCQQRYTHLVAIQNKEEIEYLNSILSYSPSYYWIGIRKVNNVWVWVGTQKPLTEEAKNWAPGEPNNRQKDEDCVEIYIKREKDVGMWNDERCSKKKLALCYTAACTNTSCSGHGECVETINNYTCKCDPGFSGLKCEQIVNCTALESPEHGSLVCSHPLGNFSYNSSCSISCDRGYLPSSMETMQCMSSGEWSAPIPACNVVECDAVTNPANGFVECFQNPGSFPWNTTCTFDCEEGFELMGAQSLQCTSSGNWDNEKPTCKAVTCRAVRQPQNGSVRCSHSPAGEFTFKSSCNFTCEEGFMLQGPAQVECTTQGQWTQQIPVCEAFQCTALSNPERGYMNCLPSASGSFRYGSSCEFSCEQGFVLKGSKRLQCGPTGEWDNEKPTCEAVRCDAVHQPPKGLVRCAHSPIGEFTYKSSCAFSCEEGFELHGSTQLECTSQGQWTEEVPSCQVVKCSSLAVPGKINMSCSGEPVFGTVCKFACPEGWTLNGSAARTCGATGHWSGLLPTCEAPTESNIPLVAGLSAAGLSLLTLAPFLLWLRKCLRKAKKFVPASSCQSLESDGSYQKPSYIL

CCc1ccc(O)c(C(C)(C)C)c1
active: [2] 8.8 µM | [4] 33.3 µM | [6] 30.9 µM | [7] 25 µM | [8] 30.9 µM | [9] 30.4 µM | [10] 36 µM | [11] 31.2 µM | [13] 39.3 µM | [14] 32 µM | [15] 32.8 µM
inactive: [1] | [3] | [5] | [12] | [16] | [17]

O=S1(=O)CCCO1
inactive: [1] | [2] | [3] | [4] | [5] | [6] | [7] | [8] | [9] | [10] | [11] | [12] | [13] | [14] | [15] | [16] | [17]

Cc1nccn1-c1ccc(Sc2cccc(C3(C(N)=O)CCOCC3)c2)cc1
active: [5] 10.8 µM | [7] 4.95 µM | [9] 11 µM | [20] 38 µM | [11] 9.18 µM | [12] 8.1 µM | [17] 8.22 µM
inactive: [1] | [18] | [3] | [4] | [6] | [10] | [13] | [14] | [15] | [16]

O=C(O)[C@H](O)[C@@H](O)C(=O)O
inactive: [1] | [18] | [2] | [3] | [4] | [5] | [6] | [7] | [8] | [9] | [10] | [11] | [12] | [13] | [14] | [15] | [16] | [17]

FC(F)C(F)(F)COCC1CO1 (stereo not given)
inactive: [1] | [18] | [19] | [4] | [5] | [6] | [7] | [8] | [9] | [10] | [20] | [11] | [12] | [14] | [15] | [16] | [17]

CCCCCCOC(=O)CC(CC(=O)OCCCCCC)(OC(=O)CCC)C(=O)OCCCCCC
inactive: [1] | [18] | [4] | [5] | [6] | [7] | [9] | [10] | [20] | [11] | [12] | [13] | [14] | [15] | [16] | [17]

C[Si](C)(C)C(F)(F)C(F)(F)C(F)(F)F
inactive: [1] | [18] | [2] | [3] | [4] | [5] | [6] | [7] | [9] | [10] | [20] | [11] | [12] | [14] | [15] | [16] | [17]

— PubChem BioAssay (EPA / NIEHS)
